Experimental data reported in PubChem BioAssay AID2716 (Broad Institute, 2010).
Out of some 320,000 compounds screened, about 3,300 (1%) were called active.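 Rule for the calls: active = every valid replicate shows activation above 250% relative to neutral control wells; inactive = the rest, any valid replicate at or below 250%.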 The full list was thinned out, with actives kept by preference.

Test: restored growth of temperature-sensitive Mot1-301 yeast – S. cerevisiae, ATP luminescence, 38.5C, SUMOylation pathway inhibitor project, primary screen (AID 2716);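 note: OY570 slx delta 5 strain wells were the positive control but not used for scaling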
Conditions: S. cerevisiae Mot1-301 growth rescue, at 18.8 µM, hits give high values, percent above DMSO median, 100 means doubled

Structure (SMILES)	growth rescue
O=C(CCNC(=O)c1ccc(Cl)cc1)NC1CCCc2ccccc21 (stereo unspecified)	118% (inactive)
CC(Oc1ccccc1[N+](=O)[O-])C(=O)N/N=C/c1ccoc1 (stereo unspecified)	547% (active)
Cc1c(NC(=O)c2c([N+](=O)[O-])cnn2C)c(=O)n(-c2ccccc2)n1C	0.562% (inactive)
CCOc1ccc(C(C)C)cc1S(=O)(=O)n1nc(C)cc1C	-14.9% (inactive)
Cc1ccc(OCC(=O)Oc2ccccc2[N+](=O)[O-])cc1	330% (active)
CCOC(=O)c1cc(-c2ccccc2C)n(Cc2cc(C)no2)n1	-17.1% (inactive)
Nc1c(N(CCCO)C(=O)C2CCCC2)c(=O)[nH]c(=O)n1Cc1ccccc1	103% (inactive)
COc1cccc(/C=N\Nc2nncc(-c3ccccc3)n2)c1	-1.53% (inactive)
Cc1ccccc1-c1nc(CS(=O)(=O)CC(=O)N2CCc3ccccc3C2)c(C)o1	-11.2% (inactive)
CC(CCc1ccccc1)NC(=O)COC(=O)c1ccc(F)cc1 (stereo unspecified)	11.7% (inactive)
COCCn1c(Cc2cccn2C)nnc1SCC(=O)Nc1nccs1	2.9% (inactive)
CC(OC(=O)c1ccc(Cl)cc1O)C(=O)NCCC1=CCCCC1 (stereo unspecified)	17.1% (inactive)
COc1cccc(-n2c(SCC(=O)NC3CCCCC3)nc3n[nH]c(C)c3c2=N)c1	1070% (active)
CC(C)[C@@H]1NC(=O)c2cc([N+](=O)[O-])cc(I)c2NCCC[C@@H](C(=O)NC(CC(=O)O)C(N)=O)NC(=O)[C@H](CO)NC1=O (stereo partly specified)	-3.93% (inactive)
CCOc1ccc2nc(N(CCN(C)C)C(=O)c3ccc4ccccc4c3)sc2c1	74.9% (inactive)
COc1ccccc1-c1nn(Cc2ccccc2)cc1C(=O)N1CCN(c2ncccn2)CC1	-5.43% (inactive)
COC(=O)c1ccc(CSc2ccc3nnc(-c4ccccc4)n3n2)o1	-8.47% (inactive)
N#CC1=C(N)OC2=C(C(=O)CCC2)C1C1CC=CCC1 (stereo unspecified)	435% (active)
Cc1ccc(CNC(=O)C(=O)c2cn(CC(=O)N3CCOCC3)c3ccccc23)cc1	279% (inactive)
CCOc1ccc(C(C(=O)NC2CCCC2)N(C(=O)c2snc(C(N)=O)c2N)C2CCCC2)cc1 (stereo unspecified)	922% (active)
O=c1[nH]n2c(=O)c3c([nH]c2c1N=Nc1ccccc1)CCC3	-13.5% (inactive)
O=C1C=CN2CCCC2CC1 (stereo unspecified)	51.5% (inactive)
Cc1cc(S(=O)(=O)c2cc3ccc(O)c(C)c3oc2=O)ccc1F	2.17% (inactive)

Structure (SMILES)	growth rescue
CC1CC2=C(CC1/C=N/NC(N)=S)C(C)(C)CCC2 (stereo unspecified)	94.7% (inactive)
O=C(NCc1ccccc1Cl)c1ccc2c(=O)n(CC3CCCO3)c(=S)[nH]c2c1 (stereo unspecified)	-7.73% (inactive)
COc1ccc(/C=C(\C#N)C(=O)NCCCn2ccnc2)cc1	429% (active)
COc1ccc(C(=O)N/N=C2\CCS(=O)(=O)c3ccc(F)cc32)cc1OC	-16.6% (inactive)
Cc1ccc(S(=O)(=O)N2[C@@H](c3cccc4ccccc34)C(C(=O)O)=C[C@H]2C(C)(C)C)cc1	29.9% (inactive)
COc1ccc(N(CC(=O)Nc2cccc3ccccc23)S(C)(=O)=O)c(OC)c1	9.81% (inactive)
O=C(NC1CCN(C(=S)NCc2ccco2)CC1)c1ccc(F)cc1	-3% (inactive)
Cc1ccccc1-c1nc(CS(=O)(=O)CC(=O)NC(C)c2ccccc2)c(C)o1 (stereo unspecified)	5.04% (inactive)
O=Cc1ccc(Oc2cccc(C(F)(F)F)c2)nc1	554% (active)
COc1cccc(NC(=O)c2ccc(Cn3cc([N+](=O)[O-])cn3)o2)c1	-22.4% (inactive)
CCN(CCn1cccn1)C(=O)CC1C(=O)NCCN1Cc1cccc(OC)c1OC (stereo unspecified)	-10.6% (inactive)
NC(=O)C1(C(N)=O)OC1c1ccc(Cl)cc1Cl (stereo unspecified)	-6.75% (inactive)
COc1ccccc1CNS(=O)(=O)c1cc2c3c(c1)CCC(=O)N3CCC2	-12.2% (inactive)
COc1ccc(-c2c(C#Cc3ccsc3)c3cc(-c4ccc(CN5CCOCC5)cc4)ccc3n2C)cc1	-20.4% (inactive)
CCc1ccccc1S(=O)(=O)Cc1ccc(C(=O)NCCc2ccccc2)o1	-2.78% (inactive)
CCOC(=O)C1CCN(C(=O)c2cccc(S(=O)(=O)N(CC)c3ccccc3)c2)CC1	-7.37% (inactive)
COc1ccc(OC)c(NC(=O)COC(=O)Cc2ccsc2)c1	24.6% (inactive)
CC1CCN(S(=O)(=O)c2ccc3ncn(CC(=O)N(C)C4CCCCC4)c(=O)c3c2)CC1	-3.24% (inactive)
CCC(C)NC(=O)c1cc(Cl)ccc1OC (stereo unspecified)	1740% (inactive)
Cc1ccc(Nc2cc(C)nc3c(C)ccc([N+](=O)[O-])c23)cc1	888% (active)
O=C(CNS(=O)(=O)c1ccc2c(c1)OCCCO2)N1CCN(c2ccc(F)cc2)CC1	10.2% (inactive)
Cc1ccc2nc(NC(=O)CSc3nc(=O)n(CCCN(C)C)c4c3CCC4)sc2c1	-6.26% (inactive)
CCN(CC)C(=O)CSC(Nc1cccc(F)c1)=C(C#N)C#N	643% (active)

Structure (SMILES)	growth rescue
COCC1CCN(C(=O)CCc2nnc(C3(c4ccc(Cl)cc4)CCC3)o2)C1 (stereo unspecified)	-10.9% (inactive)
CCOc1ccc(C(=O)Nc2cccc(SC)c2)cc1	-2.04% (inactive)
Cc1nc2sc(C(c3ccco3)N3CCC4(CC3)OCCO4)c(O)n2n1 (stereo unspecified)	-10% (inactive)
O=C(CN1C(=O)/C(=C/c2ccccc2F)Sc2ccccc21)NCc1cccnc1	-3.97% (inactive)
Cc1ccc(NC(=O)CCC(=O)N/N=C/c2ccco2)c(C)c1	-4.26% (inactive)
CC(NC(=O)c1ccc(Cl)cc1)C(=O)N1CCCCC1 (stereo unspecified)	434% (active)
O=C(NCCc1ccc(Cl)cc1)C1CCCN1C(=O)NCc1ccccc1 (stereo unspecified)	-4.04% (inactive)
O=C(O)Cn1c(Cc2ccccc2)nc2ccccc21	-4.16% (inactive)
Cc1ccc(F)c(NC(=O)CCc2ccccc2)c1	-0.553% (inactive)
CN(C(=O)COC(=O)Cc1ccccc1[N+](=O)[O-])C1CCS(=O)(=O)C1 (stereo unspecified)	-6.84% (inactive)
O=c1c2ccccc2nnn1CSc1nnnn1-c1ccccc1	0.362% (inactive)
O=C(Cc1ccc(-c2ccccc2)cc1)NC(c1ccccc1)c1ccccc1	-3.02% (inactive)
Cc1ccc(C(C(=O)NC2CCCCC2)N(C(=O)c2csnn2)C2CC2)o1 (stereo unspecified)	-6.5% (inactive)
O=C(NNS(=O)(=O)c1c(F)cc(F)c(Cl)c1F)C12CC3CC(CC(C3)C1)C2	1720% (active)
COc1ccc(C(C[N+](=O)[O-])n2nc(C)cc2C)cc1 (stereo unspecified)	383% (active)
COc1cccc(C(CC(=O)NCCN2CCOCC2)NS(=O)(=O)c2ccc(C)cc2)c1OC (stereo unspecified)	-1.44% (inactive)
O=c1c2c(ncn1Cc1ccccc1)nc1n2CCC1	490% (active)
CCc1nccn1S(=O)(=O)c1cccc([N+](=O)[O-])c1	1.13% (inactive)
COc1ccc(CCC(=O)c2ccc(OC)cc2)cc1	34.5% (inactive)
COc1ccc(CCNC(=O)/C(C#N)=C2\N=C(NC(=O)c3cccs3)c3ccccc32)cc1	-22.6% (inactive)
CC1=NC2(CCCc3c2no[n+]3[O-])N(O)C1(C)C (stereo unspecified)	465% (active)
N/C(=N\OC(=O)Nc1ccccc1)c1ccno1	4.96% (inactive)
CC1CC(C)CN(c2ccc(S(=O)(=O)N3CCOCC3)cc2)C1 (stereo unspecified)	18.2% (inactive)

Structure (SMILES)	growth rescue
Cc1ccsc1C1C(C#N)=C(N)OC2=C1C(=O)CC(C)C2 (stereo unspecified)	-1.54% (inactive)
Cc1cccn2c(=O)c3cc(C(=O)NCCN4CCOCC4)c(=N)n(Cc4cccnc4)c3nc12	-5.56% (inactive)
CCCCCCCCc1c(O)nc(-n2[nH]c(C)c(CCO)c2=O)[nH]c1=O	605% (active)
CCOC(=O)c1cnc2ccc(F)cc2c1Nc1ccc2c(c1)OCCO2	37% (inactive)
Cc1ccc(S(=O)(=O)C2(S(=O)(=O)c3ccc(C)cc3)CCCC2)cc1	-9.93% (inactive)
CNC(=O)c1cccc2nc3ccccc3nc12	16% (inactive)
NC(=O)c1cc(S(=O)(=O)N2CCCC2)ccc1OCc1ccc(F)cc1	359% (active)
O=C(CP(=O)(c1ccccc1)c1ccccc1)N1CCOCC1	634% (active)
Cn1c(NC(=O)c2ccccc2)nc2ccccc21	4% (inactive)
CCN(CC)c1ccc(NC(=O)C2CCC(CNc3c(N4CCCC4)c(=O)c3=O)CC2)c(C)c1 (stereo unspecified)	6.64% (inactive)
CC1Cc2ccccc2N1C(=O)CSc1nnc(-c2ccc(S(=O)(=O)N3CCCC3)cc2)n1C (stereo unspecified)	-12% (inactive)
CCC(CC)c1nnc(NC(=O)C2CCN(C(=O)c3ccco3)CC2)s1	-12.8% (inactive)
CCOC(=O)C1(Cc2cccc(OC)c2)CCCN(C(=O)CCSC)C1 (stereo unspecified)	-10.8% (inactive)
COC(=O)c1cc(S(=O)(=O)Nc2ccc(C)c(F)c2)c[nH]1	-5.05% (inactive)
O=C(CN1CCCCC1)N1c2ccccc2Sc2ccc(C(F)(F)F)cc21	1.37% (inactive)
CCOc1c(OC)cccc1C(=O)NCC1(c2ccccc2)CCCC1	1.09% (inactive)
COc1ccc(S(=O)(=O)n2cnc3ccccc32)c(C)c1	-3.94% (inactive)
Cn1c(N)c(C(=O)COC(=O)c2ccccc2NCc2ccco2)c(=O)n(C)c1=O	72.4% (inactive)
Cc1cc(C)c(OCC(=O)N/N=C/c2ccco2)c(C)c1	568% (active)
O=C(O)c1cnn2c(C(F)(F)F)cc(-c3ccccc3)nc12	310% (active)
Cn1c(=O)c2c(ncn2CCc2ccccc2)n(C)c1=O	43.8% (inactive)
C=CC1=C(C(=O)O)N2C(=O)[C@@H](NC(=O)/C(=N/OCC(=O)O)c3csc(N)n3)[C@H]2SC1	328% (active)
